Reference: PubChem BioAssay (Tox21)
Inconclusive results are not listed. Activity calls are given as the source filed them. Unless noted, calls follow the shape of the dose curve; as a rule, active = well fitted inhibition curve with a large enough effect in the repeat runs; inconclusive = weak or mixed curves; inactive = no such curve, though single readings can be large or run the other way.

Assay: qHTS assay to identify small molecule antagonists of the estrogen related receptor (ERR) signaling pathway from Tox21 library (AID 1224848); also: nearly all actives have a fitted effect of over 50% in size; also: potency is read from the fitted curve at half-maximal effect
Details: ERR reporter cell line, luciferase antagonist mode, 18 h; series mostly up to 92.4 µM; activity, negative = inhibition: at the top concentration
In short: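 First, 2,000 ERR cells per well were plated and held 6 h at 37 C/5% CO2. Next, compounds in DMSO were pinned in and left 18 h at 37 C. Finally, ONE-Glo was added and luminescence read after 30 min at room temperature.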
% is scaled to controls: 0 for no effect and ±100 for the full control effect.

SMILES | activity, negative = inhibition | Potency
COCC(=O)N(c1c(C)cccc1C)N1CCOC1=O | 2.48% (inactive) | 
CC(=O)Nc1cc([As](=O)(O)O)ccc1O | -29.9% [at 42.5 µM] (inactive) | 
CNNC | 8.25% (inactive) | 
CCC(Cl)[N+](=O)[O-] (stereo unspecified) | -10.4% (inactive) | 
CC(Cl)(Cl)[N+](=O)[O-] | 2.94% (inactive) | 
Cc1ncc2n1-c1ccc(Cl)cc1C(c1ccccc1F)=NC2 | 18.9% [at 42.5 µM] (inactive) | 
CC1=C(C(=O)O)N2C(=O)[C@@H](N)[C@H]2SC1 | 6% [at 19 µM] (inactive) | 
Cc1nnc2n1-c1sc(CCC(=O)N3CCOCC3)cc1C(c1ccccc1Cl)=NC2 | 2.05% [at 42.5 µM] (inactive) | 
CC1CCCCC1NC(=O)Nc1ccccc1 (stereo unspecified) | 6.12% (inactive) | 
CCCSP(=S)(OCC)Oc1ccc(Cl)cc1Cl (stereo unspecified) | -0.91% (inactive) | 
COC(=O)c1ccccc1S(=O)(=O)NC(=O)N(C)c1nc(C)nc(OC)n1 | 12.4% (inactive) | 
CNC(=O)N(C)c1nc2ccccc2s1 | 148% (inactive) | 
CNC(=O)Oc1ccccc1C1OCCO1 | 6.33% (inactive) | 
O=CNC(N1CCN(C(NC=O)C(Cl)(Cl)Cl)CC1)C(Cl)(Cl)Cl (stereo unspecified) | -1.75% (inactive) | 
Cc1cc(C)nc(Nc2ccccc2)n1 | 29.3% (inactive) | 
CCCCC(=O)Cl | -6.62% (inactive) | 
CCCCN(CCCCO)N=O | -12.6% (inactive) | 
COc1cccc2c1cc([N+](=O)[O-])c1c(C(=O)O)cc3c(c12)OCO3 |  | 4.86 µM (active)
C[C@]12CC[C@H]3[C@@H](CCC4=CC(=O)CC[C@@]43C)[C@@H]1CC[C@@H]2C(=O)O | -12.7% [at 42.5 µM] (inactive) | 
[As]#[In] | 0.509% (inactive) | 
N#CCBr | 1.44% (inactive) | 
CCC(C)n1c(=O)[nH]c(C)c(Br)c1=O (stereo unspecified) | -7.11% (inactive) | 
CCS(=O)(=O)CCSP(=O)(OC)OC | 20% (inactive) | 
C=C(C)CN(CC)c1c([N+](=O)[O-])cc(C(F)(F)F)cc1[N+](=O)[O-] | 2.88% (inactive) | 
CCCCOC(=O)[C@@H](C)Oc1ccc(Oc2ccc(C#N)cc2F)cc1 | -5.94% (inactive) | 
CCC#N | -0.187% (inactive) | 
CCOC(=O)C1(c2ccccc2)CCN(CCc2ccc(N)cc2)CC1 | -20.8% [at 42.5 µM] (inactive) | 
N#CCNCC#N | 2.2% (inactive) | 
CC(=O)CCc1ccc2c(c1)OCO2 | -0.0352% (inactive) | 

Assay: qHTS assay to identify small molecule agonists of the estrogen related receptor (ERR) signaling pathway from Tox21 library (AID 1224849; calls by dose curve; also: nearly all actives have a fitted effect of over 15% in size)
Details: ERR reporter cell line, ONE-Glo luciferase, 18 h; at 92.4 µM (top of the series) unless noted
In short: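 Luminescent agonist read-out (One-Glo, 30-minute room-temperature incubation) following 18-hour compound treatment at 37 C of the ERR cell line, which had been plated 6 hours before dosing.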

SMILES | activity change, positive = activation
COCC(=O)N(c1c(C)cccc1C)N1CCOC1=O | 0.713% (inactive)
CC(=O)Nc1cc([As](=O)(O)O)ccc1O | -16.7% [at 42.5 µM] (inactive)
CNNC | 6.11% (inactive)
CCC(Cl)[N+](=O)[O-] (stereo unspecified) | -7.71% (inactive)
CC(Cl)(Cl)[N+](=O)[O-] | 2.67% (inactive)
Cc1ncc2n1-c1ccc(Cl)cc1C(c1ccccc1F)=NC2 | 12.1% [at 42.5 µM] (inactive)
CC1=C(C(=O)O)N2C(=O)[C@@H](N)[C@H]2SC1 | 3.36% [at 19 µM] (inactive)
Cc1nnc2n1-c1sc(CCC(=O)N3CCOCC3)cc1C(c1ccccc1Cl)=NC2 | 1.19% [at 42.5 µM] (inactive)
CC1CCCCC1NC(=O)Nc1ccccc1 (stereo unspecified) | 4.71% (inactive)
CCCSP(=S)(OCC)Oc1ccc(Cl)cc1Cl (stereo unspecified) | 2.16% (inactive)
COC(=O)c1ccccc1S(=O)(=O)NC(=O)N(C)c1nc(C)nc(OC)n1 | 6.39% (inactive)
CNC(=O)N(C)c1nc2ccccc2s1 | 89.8% (active)
CNC(=O)Oc1ccccc1C1OCCO1 | 4.32% (inactive)
CCOc1nc(C(Cl)(Cl)Cl)ns1 | -11.7% (inactive)
CC(=O)[C@H]1CC[C@H]2[C@@H]3CC[C@H]4C[C@H](O)CC[C@]4(C)[C@H]3C(=O)C[C@]12C | -14.9% [at 42.5 µM] (inactive)
O=CNC(N1CCN(C(NC=O)C(Cl)(Cl)Cl)CC1)C(Cl)(Cl)Cl (stereo unspecified) | 2.23% (inactive)
CCCCC(=O)Cl | -5.15% (inactive)
CCCCN(CCCCO)N=O | -8.16% (inactive)
COc1cccc2c1cc([N+](=O)[O-])c1c(C(=O)O)cc3c(c12)OCO3 | -37.1% (inactive)
C[C@]12CC[C@H]3[C@@H](CCC4=CC(=O)CC[C@@]43C)[C@@H]1CC[C@@H]2C(=O)O | -8.07% [at 42.5 µM] (inactive)
C#CCN1C(=O)COc2cc(F)c(N3C(=O)C4=C(CCCC4)C3=O)cc21 | -22.6% (inactive)
[As]#[In] | 0.493% (inactive)
N#CCBr | 0.914% (inactive)
CCC(C)n1c(=O)[nH]c(C)c(Br)c1=O (stereo unspecified) | -4.95% (inactive)
CCS(=O)(=O)CCSP(=O)(OC)OC | 13.8% (inactive)
C=C(C)CN(CC)c1c([N+](=O)[O-])cc(C(F)(F)F)cc1[N+](=O)[O-] | 1.77% (inactive)
CCCCOC(=O)[C@@H](C)Oc1ccc(Oc2ccc(C#N)cc2F)cc1 | -5.11% (inactive)
